# Source: PubChem (National Center for Advancing Translational Sciences (NCATS))
# TDP1 block – qHTS Assay for Inhibitors of Tyrosyl-DNA Phosphodiesterase (TDP1) | Tyrosyl-DNA phosphodiesterase 1 (Homo sapiens), Q9NUW8 | recombinant TDP1, AlphaScreen DNA substrate cleavage | Potency, µM (top dose mostly 130 µM), for inactives: top-dose activity change, negative = inhibition, actives largely listed as inhibitors | actives 0.28% (n = 350,000); also: nearly all actives have a fitted effect of over 40% in size
#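 Recombinant E. coli-expressed Tdp1 (1 nM) preincubated with compound 15 min at RT, then 5'-biotin/3'-phosphotyrosine-FITC DNA substrate (15 nM) added for 5 min. AlphaScreen beads (10 ug/ml) added, 10 min RT; tyrosine-FITC cleavage read as signal loss.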
# RECQ1 inh-1 – qHTS Assay for Inhibitors of RecQ-Like Dna Helicase 1 (RECQ1); RECQ1 DNA unwinding, red fluorescence kinetic read; Potency, µM (doses to about 57.3 µM), inactives show at the top dose activity, negative = inhibition, actives largely listed as inhibitors; AID 2549, 2010; actives 0.54% (n = 240,000); ATP-dependent DNA helicase Q1 (Homo sapiens), P46063;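 also: plate controls were vehicle for no effect and no enzyme for full effect; nearly all actives have a fitted effect of over 30% in size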
#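 50 nM RECQ1T1 preincubated 15 min with compound in Tris pH 8.0 buffer with MgCl2, DTT, Tween-20 and 2.5 ug/ml poly(dI-dC); started with 200 nM TAMRA/BHQ-2 forked duplex and 2 mM ATP. Unwinding read as fluorescence (525/598 nm), two reads 2 h apart.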
# FEN1 inh – qHTS Assay for the Inhibitors of Human Flap endonuclease 1 (FEN1); Recombinant FEN1 flap cleavage, fluorescence, 15 min; Potency, µM (doses to about 114 µM), without a hit: at the highest dose activity change, negative = inhibition, hits mostly inhibitors; actives 0.35% (n = 390,000); also: nearly all actives have a fitted effect of over 65% in size
# Target sequence (P39748 whole entry, looked up): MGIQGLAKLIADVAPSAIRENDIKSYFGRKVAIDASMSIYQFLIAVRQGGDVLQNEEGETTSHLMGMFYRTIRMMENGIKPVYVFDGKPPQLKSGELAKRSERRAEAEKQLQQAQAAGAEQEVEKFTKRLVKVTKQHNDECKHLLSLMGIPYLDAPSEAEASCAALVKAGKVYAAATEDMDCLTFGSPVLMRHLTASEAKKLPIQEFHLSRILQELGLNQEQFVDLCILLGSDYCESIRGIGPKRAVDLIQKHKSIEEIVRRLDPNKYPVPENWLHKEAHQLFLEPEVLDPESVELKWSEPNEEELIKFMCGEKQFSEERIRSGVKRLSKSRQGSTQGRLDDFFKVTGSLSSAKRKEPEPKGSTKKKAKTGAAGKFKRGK
#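 FEN1 at 10 nM, compound pretreatment for 15 min (room temperature), 50 nM final substrate to initiate; endpoint reads at 0 and 15 min; DMSO-only plates used as vehicle background.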
# BLM helicase inh – qHTS Assay for Inhibitors of Bloom's syndrome helicase (BLM). Potency, µM (series often up to 56.1 µM), for inactives: top-dose activity change, negative = inhibition, most hits filed as inhibitors. AID 2528, 2010. actives 0.2% (n = 350,000). recombinant BLM DNA unwinding, fluorescence dequenching;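 also: plate controls were vehicle for no effect and no enzyme for full effect; nearly all actives have a fitted effect of over 35% in size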
# APE1 inh – qHTS Assay for Inhibitors of the Human Apurinic/apyrimidinic Endonuclease 1 (APE1). DNA repair nuclease/redox regulator APEX1 (Homo sapiens), P27695. recombinant APE1, TAMRA/BHQ-2 abasic DNA cleavage fluorescence. Potency, µM (doses to about 65.8 µM), inactives show at the top dose activity change, negative = inhibition, most hits filed as inhibitors. actives 0.35% (n = 350,000);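 also: plate controls were vehicle for no effect and reference inhibitor for full effect; nearly all actives have a fitted effect of over 55% in size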
# Target sequence (P27695 whole entry, looked up): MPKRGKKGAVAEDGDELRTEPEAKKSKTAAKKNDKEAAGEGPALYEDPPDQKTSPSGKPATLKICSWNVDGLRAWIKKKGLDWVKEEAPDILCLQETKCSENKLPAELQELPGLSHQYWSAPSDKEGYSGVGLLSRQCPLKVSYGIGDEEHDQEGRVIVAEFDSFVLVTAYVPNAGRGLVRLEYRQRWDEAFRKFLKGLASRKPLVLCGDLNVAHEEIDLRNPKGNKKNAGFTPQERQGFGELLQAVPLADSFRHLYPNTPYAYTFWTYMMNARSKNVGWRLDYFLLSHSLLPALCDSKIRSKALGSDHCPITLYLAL
#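 Quantitative HTS: incision of a TAMRA/BHQ-2 double-stranded substrate bearing a tetrahydrofuran abasic site by 0.75 nM APE1 raises fluorescence. Substrate 50 nM final, added after 15 min compound preincubation at room temperature; progress as third-minus-first kinetic read difference.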
# RECQ1 conf – Confirmation qHTS Assay for Inhibitors of RecQ-Like Dna Helicase 1 (RECQ1); shares compounds with RECQ1 inh-1; Potency, µM (series often up to 229 µM), for the others: at the top dose activity change, negative = inhibition, most hits filed as inhibitors; actives 28% (n = 610); RECQ1 helicase DNA unwinding, fluorescence; also: nearly all actives have a fitted effect of over 45% in size
# RECQ1 ADP FP – Counterscreen for RECQ1 Inhibitors: ADP Fluorescence Polarization Displacement Assay | shares compounds with RECQ1 inh-1 | ADP fluorescence polarization displacement counterscreen | Potency, µM (series often up to 228 µM), for inactives: top-dose activity change, negative = inhibition, actives largely listed as inhibitors | actives 27% (n = 530); also: nearly all actives have a fitted effect of over 45% in size
# RECQ1 inh-2 – Confirmation qHTS Assay for Inhibitors of RecQ-Like Dna Helicase 1 (RECQ1) - Round 2 Cherry Picks; Potency, µM (series often up to 119 µM), for inactives: top-dose activity, negative = inhibition, usual class: inhibitors; actives 15% (n = 1,100); shares compounds with RECQ1 inh-1; AID 504841, 2011; recombinant RECQ1 DNA unwinding, red fluorescence; also: nearly all actives have a fitted effect of over 50% in size
# Active calls of the source: *; i = inactive; ? = inconclusive; / = no result given; [ ] = another dose, or the depositor's remark. Rows were chosen to be rich in hits. Some 0.92% of all compounds tested hit in one or more screens of this group. Calls follow the shape of the dose curve; as a rule, active = well fitted curve in the direction sought with a large enough effect; inconclusive = small, poorly fitted or top-dose-only effect, or another doubt; inactive = no such curve, though single readings can be large; an effect the other way counts as inactive or inconclusive. Unless noted, % is scaled to controls: 0 for no effect and ±100 for the full control effect; potency is read from the fitted curve at half-maximal effect.
SMILES,TDP1 block,RECQ1 inh-1,FEN1 inh,BLM helicase inh,APE1 inh,RECQ1 inh-2,others
COc1ccc(OC)c(N2C(=O)[C@@H]3C(c4ccccc4Cl)=NO[C@@H]3C2=O)c1,/,28.2µM*,50.1µM*,-6.0%,?,?,
CC(=O)Nc1ccccc1OC1=N[S+](=O)([O-])c2ccccc21,0.2%,/,/,/,/,/,
CCC(=O)N1CCc2cc(S(=O)(=O)NCCC(=O)Nc3cc(C)ccc3OC)ccc21,2.3%,/,17.0%,-1.7%,/,/,
COc1cccc(-n2c(C)cc(/C=C3/C(=N)N4C(=NC3=O)SN=C4S(C)(=O)=O)c2C)c1,3.7%,-11.7%,-15.0%,-23.4%,17.9%,/,
Cc1cc(C)c(S(=O)(=O)NCc2ccc3c(c2)cc(C)n3C)c(C)c1,10.9%,?,?,-14.6%,-2.6%,56.2µM*,
CCn1c2ccccc2c2cnc(N=CN(C)C)c(C#N)c21,0.5%,-13.2%,?,2.3%,-2.9%,/,
COc1ccc(-c2onc(C)c2C)cc1S(=O)(=O)N(C)Cc1ccccc1,-2.6%,/,-0.5%,-4.9%,/,/,
CCC1=NN2C(=N)/C(=C\c3cccn3-c3ccc(C)c(C)c3)C(=O)N=C2S1,4.8%,-21.3%,-7.5%,-17.7%,-7.7%,/,
Cc1ccccc1NC(=O)Cn1cc(S(=O)(=O)N2CCCC2)c(S(=O)(=O)N2CCCC2)c1,-8.5%,/,17.2%,0.1%,/,/,
C/C(=N/NC(=O)CSc1nc2ccccc2s1)c1ccncc1,2.6%,15.6%,4.7%,1.0%,14.6%,/,
O=C1C(c2[nH]c3ccc(S(=O)(=O)O)cc3c2O)=Nc2ccc(S(=O)(=O)O)cc21,?,i,?,-9.9%,?,/,
N#Cc1ccc(CN2CCC3(CC2)CCN(C(=O)c2csnn2)CC3)cc1,/,-11.9%,/,2.9%,3.7%,/,
O=C(O)c1c(Cl)c(Cl)c(Cl)c(Cl)c1-c1c2cc(I)c(=O)c(I)c-2oc2c(I)c(O)c(I)cc12,28.5%,14.1µM*,/,14.1µM*,14.1µM*,/,RECQ1 conf=44.7µM*;RECQ1 ADP FP=0.891µM*
COc1ccc(CN(Cc2ccccc2)C(=O)c2ccccc2N)cc1COc1ccc(NC(C)=O)cc1,1.0%,/,/,/,/,/,
O=C(Nc1cc(C(F)(F)F)ccc1Cl)C(O)Cc1ccccc1 (configuration not stated),-6.0%,/,/,/,/,/,
O=C(NCc1cn(-c2ccccc2)nc1-c1ccccc1)c1ccc([N+](=O)[O-])cc1,3.2%,-6.6%,-5.2%,-5.6%,0.8%,/,
COc1cccc(C2c3c(ncn(-c4ccccc4Cl)c3=N)Oc3ccc4ccccc4c32)c1 (configuration not stated),3.8%,/,/,/,/,/,
CCc1cc2ccccc2nc1SCC(=O)Nc1cc(OC)c(OC)cc1C(=O)O,2.7%,3.9%,-9.9%,3.8%,2.2%,/,
O=C1[C@H]2[C@H]3[C@H](O)[C@H](O)C/C(=N/OC[C@@H](O)COCc4ccco4)[C@H]3CC[C@@H]2C(=O)N1Cc1ccccc1,2.6%[21 µM],i[11.5 µM],/,1.0%[12.4 µM],-11.9%[12.4 µM],/,
Cc1ccccc1NC(=O)CSc1nc(N)c2c3c(sc2n1)CSC(C)(C)C3,2.7%,22.4µM*,-2.0%,-5.7%,-1.7%,-18.4%,
CCc1ccc(OCC(=O)N(Cc2ccc(C)o2)C2CCS(=O)(=O)C2)cc1 (configuration not stated),3.7%,/,-0.6%,-0.5%,/,/,
C/C=C(\C)[C@H](O)C[Si](C)(C)c1ccccc1,8.1%,-6.8%,/,-0.5%,3.3%,/,
Cc1cc2ccccc2n1CCNC(=O)c1ccc(S(=O)(=O)N2CCCCC2)cc1,9.8%,28.2µM*,-8.6%,-29.3%,?,79.4µM*,
C=CCSc1nc(=O)n2ccccc2n1,0.0%,-2.1%,1.5%,-3.6%,-2.4%,/,
CCN(C(=O)COC(=O)c1cccnc1)c1cccc2ccccc12,1.2%,/,-16.9%,/,-12.9%,/,
SMILES,TDP1 block,RECQ1 inh-1,FEN1 inh,BLM helicase inh,APE1 inh,RECQ1 inh-2,others
CC(=O)OC1CCC2(C)C(COc3ccc4ccc(=O)oc4c3)C(C)(O)CCC2C1(C)C (configuration not stated),-1.0%,?,3.6%,-10.6%,11.1%,-22.8%,
COc1ccc(/C=N/N(C)C2=NS(=O)(=O)c3ccccc32)cc1,/,/,7.7%,-3.5%,-16.6%,/,
CC(CNC(=O)c1cccnc1)NC(=O)c1cccnc1 (configuration not stated),2.7%,/,/,0.3%,/,/,
CCCCN1C=CC(=C2C(=O)c3ccccc3C2=O)C=C1,-5.3%,?,1.3%,-0.6%,4.4%,-11.5%,
Cc1noc(C)c1COc1ccc(C(=O)Nc2ccccc2)cc1,3.5%,-13.1%,0.5%,-1.7%,-5.6%,/,RECQ1 conf=2.5%;RECQ1 ADP FP=?
COc1ccc(Cn2c(-c3ccc(OC)cc3)nc3c(c(=O)c4ccccc4n3C)c2=O)cc1,-1.8%,-15.0%,/,-2.2%,-1.9%,/,
CC(=O)NC(Cc1ccc(I)cc1)C(=O)NCC(N)C(=O)c1ccccc1 (configuration not stated),/,/,-4.5%,/,/,/,
COC(=O)c1sc2nc(-c3ccco3)ccc2c1N,-12.8%,-26.6%,-6.6%,-9.2%,?,/,
Cc1cccc(CNc2ncnc3ccc(-c4ccc5c(ccn5C)c4)cc23)c1,/,/,/,/,-1.6%,/,
